Measured values: PubChem BioAssay (NCATS)
Results filed as inconclusive are left out. Active and inactive are the calls of the source. Calls follow the shape of the dose curve; as a rule, active = well fitted inhibition curve with a large enough effect; inconclusive = small, poorly fitted or top-dose-only effect; inactive = no such curve, though single readings can be large or run the other way.

System: Zika virus NS2B-NS3 protease (unlinked complex)
Experiment: Primary screen GU Rhodamine qHTS for Zika virus inhibitors: Unlinked NS2B-NS3 protease assay (AID 1347159); also: nearly all actives have a fitted effect of over 60% in size
Conditions: Recombinant ZIKV NS2B-NS3 protease, Rhodamine110 substrate fluorescence; series mostly up to 107 µM; activity change, negative = inhibition: at the top concentration
Summary of the method: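 A qHTS format was used, with compound concentrations ranging up to 114 microM. Each compound was preincubated with 25 nM NS2B-NS3 protease, and the substrate was then added at 1.5 microM. Curves were fitted with a 4-parameter Hill model.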
% is scaled to controls: 0 for no effect and ±100 for the full control effect; potency is read from the fitted curve at half-maximal effect.

Row | SMILES | activity change, negative = inhibition | Potency
1 | C=CCc1ccc(O[C@@H]2O[C@H](CO[C@@H]3O[C@@H](C)[C@H](O)[C@@H](O)[C@H]3O)[C@@H](O)[C@H](O)[C@H]2O)cc1 | -12.2% [at 57.1 µM] (inactive) | 
2 | C[C@H]1CN(C[C@H](Cc2ccccc2)C(=O)NCC(=O)O)CC[C@@]1(C)c1cccc(O)c1 | -8.27% (inactive) | 
3 | CCCC1=CC2=C(CO1)C(=O)C(C)(OC(=O)c1c(C)cc(OC)cc1O)C(O)C2 (stereo not drawn) | -6.79% [at 57.1 µM] (inactive) | 
4 | CC1OC(OC2C(O)C(C(=O)O)OC(OC3CCC4(C)C(CCC5(C)C4C=CC4=C6CC(C)(C)CC(O)C6(C)CCC45C)C3(C)C)C2OC2OCC(O)C(O)C2O)C(O)C(O)C1O (stereo not drawn) |  | 3.55 µM (active)
5 | C[C@@H]1C(=O)O[C@H]2CC34[C@H]5C[C@@H](C(C)(C)C)C36[C@@H](OC(=O)[C@@H]6O)O[C@@]4(C(=O)O5)[C@]21O (stereo partly drawn) | 81.4% [at 57.1 µM] (inactive) | 
6 | C[C@]12CCC(=O)C=C1[C@@H](O)C[C@@H]1[C@@H]2[C@@H](O)C[C@@]2(C)[C@H]1CC[C@]2(O)C(=O)CO | 0% (inactive) | 
7 | C[C@H]1[C@H](C)CC[C@]2(C(=O)O)CC[C@]3(C(=O)O)C(=CCC4[C@@]5(C)CC[C@H](O[C@@H]6O[C@H](C)[C@@H](O)[C@H](O)[C@H]6O)C(C)(C)C5CC[C@]43C)[C@H]12 (stereo partly drawn) | 14.4% [at 32.5 µM] (inactive) | 
8 | C=C[C@H]1[C@H](O[C@@H]2O[C@H](CO)[C@@H](O)[C@H](O)[C@H]2O)OC=C(C(=O)OC)[C@H]1C[C@@H]1N[C@H](C(=O)O)Cc2c1[nH]c1ccccc21 | 100% [at 57.1 µM] (inactive) | 
9 | COC(=O)c1cc(CN2CCN(C(=N)N)CC2)cc(C(=O)N2CCN(C(=O)c3ccc(C(=N)N)cc3)CC2)c1 | -8.8% (inactive) | 
10 | C[C@@H]1CC[C@]2(C)C(C[C@@H](O)[C@H](O)[C@]23CO3)[C@@]1(C)CCc1ccoc1 (stereo partly drawn) | -9.12% (inactive) | 
11 | Cc1cc(Nc2ncc(Cl)c(Nc3ccccc3S(=O)(=O)C(C)C)n2)c(OC(C)C)cc1C1CCNCC1 | 39.4% (inactive) | 
12 | C=CC(C)(C)C1(CC2NC(=O)C3CCCN3C2=O)C(=O)Nc2cc3c(cc21)C=CC(C)(C)O3 (stereo not drawn) | 9.71% [at 57.1 µM] (inactive) | 
13 | C=C1CC2(C(=O)O)CC1CCC2C1(C)CCCC2(C)C(=O)OC(O)C21 (stereo not drawn) | -4.22% (inactive) | 
